Measurements: PubChem BioAssay (NCI)
This is part of a sample that, as a whole, favours compounds with a hit. Of some 83,000 tested, about 20% had one in any assay.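 Plates (96-well) were seeded with cells, treated with compound at one concentration, and incubated for 48 hours before percent growth was determined.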 Activity calls are given as the source filed them. Rule for the calls: active = growth percent below 10; inactive = the rest.

Legend:
Assay in all cases: NCI-60 one-dose screen, 48 h (100 = growth as untreated, 0 = no growth, -100 = all killed)
Details in all cases: 10 µM unless noted
HCT-15 colon = tested on: HCT-15 colon
HT29 colon = tested on: HT29 colon
SNB-75 CNS = tested on: SNB-75 CNS
SNB-19 CNS = tested on: SNB-19 CNS
U251 CNS = tested on: U251 CNS
PC-3 prostate = tested on: PC-3 prostate
SK-MEL-5 melanoma = tested on: SK-MEL-5 melanoma
UACC-62 melanoma = tested on: UACC-62 melanoma
SK-MEL-28 melanoma = tested on: SK-MEL-28 melanoma
LOX IMVI melanoma = tested on: LOX IMVI melanoma

Measured: growth

COc1ccc2c(c1)cn1c3ccc(O)cc3nc(N)c21
inactive: HCT-15 colon 18.5% | HT29 colon 21.2% | SNB-75 CNS 15% | SNB-19 CNS 26.9% | U251 CNS 23.7% | PC-3 prostate 19.9% | SK-MEL-5 melanoma 17.8% | UACC-62 melanoma 32.5% | SK-MEL-28 melanoma 42.6%

Cc1ccc(C(=O)Nc2ccc(CN3CCN(C)CC3)c(C(F)(F)F)c2)cc1C#Cc1cnc2cccnn12
active: HCT-15 colon -83.1% | HT29 colon -69.8% | SNB-75 CNS -99.1% | SNB-19 CNS -98.3% | U251 CNS -98.5% | PC-3 prostate -64.1% | SK-MEL-5 melanoma -98.8% | UACC-62 melanoma -89.1% | SK-MEL-28 melanoma -97%

COc1cc(-c2nc(C(=O)Nc3ccc(C)cc3)nn2-c2ccc(F)c(F)c2)cc(OC)c1OC
inactive: HCT-15 colon 94.7% | HT29 colon 75.5% | SNB-75 CNS 84.9% | SNB-19 CNS 104% | U251 CNS 100% | PC-3 prostate 96.7% | SK-MEL-5 melanoma 95.8% | UACC-62 melanoma 105% | SK-MEL-28 melanoma 108%

COc1ccc(-c2ccc3c(N4CCOC[C@@H]4C)nc(N4CCOC[C@@H]4C)nc3n2)cc1CO
active: HCT-15 colon 6.93% | HT29 colon 6.32% | SNB-75 CNS -44.9% | SNB-19 CNS 9.71% | U251 CNS 7.15% | PC-3 prostate 9.37% | SK-MEL-5 melanoma -26.8% | UACC-62 melanoma -32.3% | SK-MEL-28 melanoma -17.1%

CC1(O)CCC2CC3OC3(C)CCC3OC3(C)C(O)CC1C2(C)C (stereo unspecified)
inactive: HCT-15 colon 102% | HT29 colon 102% | SNB-75 CNS 95.3% | SNB-19 CNS 99.3% | U251 CNS 98.3% | PC-3 prostate 87.4% | SK-MEL-5 melanoma 112% | UACC-62 melanoma 98.3% | SK-MEL-28 melanoma 112%

O=C(Nc1ccc(N=Nc2ccccc2)cc1)c1cccc2ccccc12
inactive: HCT-15 colon 21.8% | HT29 colon 35.4% | SNB-75 CNS 39.3% | SNB-19 CNS 67.3% | U251 CNS 63.6% | PC-3 prostate 54.8% | SK-MEL-5 melanoma 59% | UACC-62 melanoma 34.6% | SK-MEL-28 melanoma 67.5%

N#CC(C#N)=NO
inactive: HCT-15 colon 104% | HT29 colon 91.7% | SNB-75 CNS 89.1% | SNB-19 CNS 102% | U251 CNS 95.2% | PC-3 prostate 71.8% | SK-MEL-5 melanoma 108% | UACC-62 melanoma 102% | SK-MEL-28 melanoma 110%

C/C(=C(/c1ccc(Cl)cc1)c1ccc(OCCN2CCCCC2)cc1)c1ccccc1
inactive: HCT-15 colon 24.8% | SNB-75 CNS 90.7% | SNB-19 CNS 86.7% | U251 CNS 66.5% | PC-3 prostate 66.8% | SK-MEL-5 melanoma 62% | UACC-62 melanoma 64.9% | SK-MEL-28 melanoma 91.5%
active: HT29 colon 3.98%

O=C1CC(c2ccc(Cl)cc2)c2ncn(-c3cccc(Cl)c3)c2N1 (stereo unspecified)
inactive: HCT-15 colon 27.7% | HT29 colon 28.8% | SNB-75 CNS 36.2% | SNB-19 CNS 50% | U251 CNS 36.3% | PC-3 prostate 67.7% | SK-MEL-5 melanoma 34.1% | UACC-62 melanoma 33.9% | SK-MEL-28 melanoma 54.8%

CC(C)(C)c1nc(-c2cccc(NS(=O)(=O)c3c(F)cccc3F)c2F)c(-c2ccnc(N)n2)s1
active: HT29 colon 8.76%
inactive: HCT-15 colon 90.8% | SNB-75 CNS 107% | SNB-19 CNS 111% | U251 CNS 113% | PC-3 prostate 100% | SK-MEL-5 melanoma 61.1% | UACC-62 melanoma 30.9% | LOX IMVI melanoma 24.5% | SK-MEL-28 melanoma 37.1%

COc1ccc(-n2c(=O)c3ccccc3n(Cc3ccc(C(=O)NO)cc3)c2=O)cc1
active: U251 CNS -40.2% | PC-3 prostate -24.6% | SK-MEL-5 melanoma 6.91% | UACC-62 melanoma -30.8% | SK-MEL-28 melanoma -17.4%
inactive: HCT-15 colon 61.3% | HT29 colon 29.6% | SNB-75 CNS 11% | SNB-19 CNS 18.1%

C=C1C(=O)O[C@H]2[C@H]1CC/C(Cn1cc(-c3cc(C)c(C)cc3C)nn1)=C\CC[C@@]1(C)O[C@@H]21
inactive: SNB-75 CNS 29% | SNB-19 CNS 41.8% | U251 CNS 12.8%
active: HCT-15 colon -82.6% | HT29 colon -67.9% | PC-3 prostate -69.7% | SK-MEL-5 melanoma 7.44% | UACC-62 melanoma -82% | SK-MEL-28 melanoma -76.3%

Cc1cc(C(O)CN(C)C)cc2c1ccc1cc(C(C)C)ccc12 (stereo unspecified)
inactive: SNB-19 CNS 59%
active: HCT-15 colon -38.7% | HT29 colon -65.1% | SNB-75 CNS -63.5% | U251 CNS -48.8% | SK-MEL-5 melanoma -93.1% | UACC-62 melanoma -81.2% | LOX IMVI melanoma -100% | SK-MEL-28 melanoma -100%

CN(C)C/C=C/C(=O)Nc1cc2c(Nc3ccc(F)c(Cl)c3)ncnc2cc1O[C@H]1CCOC1
active: HCT-15 colon -6.21% | HT29 colon -2.13% | SNB-75 CNS -1.97% | SNB-19 CNS 8.32% | U251 CNS -3.99% | PC-3 prostate 5.5% | SK-MEL-5 melanoma -81.4% | UACC-62 melanoma -42.3% | LOX IMVI melanoma -73.5% | SK-MEL-28 melanoma -57.5%

COc1cnc2c(c1)C(=O)c1c-2n(CCCN2CCC(N)CC2)c(=O)c2cc([N+](=O)[O-])ccc12
inactive: HCT-15 colon 49% | HT29 colon 36.5% | SNB-75 CNS 60.9% | SNB-19 CNS 39.8% | U251 CNS 39.4% | PC-3 prostate 40.7% | SK-MEL-5 melanoma 72.4% | UACC-62 melanoma 49.8% | SK-MEL-28 melanoma 116%

COc1ccc2c(CCC(c3ccccc3)c3ccccc3)c3[n+](cc2c1OC)CCc1cc2c(cc1-3)OCO2
active: HT29 colon 6.26% | PC-3 prostate -39.8% | SK-MEL-5 melanoma -99.6% | UACC-62 melanoma -43.5% | SK-MEL-28 melanoma 3.87%
inactive: HCT-15 colon 47.1% | SNB-75 CNS 37.1% | SNB-19 CNS 20.6% | U251 CNS 10.5%

CCCCN1CCCC[C@@H]1C(=O)N[C@H](C(=O)N(C)[C@H](CCc1nc(C(=O)N[C@@H](Cc2ccccc2)C[C@H](C)C(=O)OC)cs1)C(C)C)C(C)C
inactive: HCT-15 colon 59.4% | HT29 colon 68.9% | SNB-75 CNS 75.2% | SNB-19 CNS 57.9% | U251 CNS 83.8% | PC-3 prostate 35% | SK-MEL-5 melanoma 53.5% | UACC-62 melanoma 43.6% | SK-MEL-28 melanoma 76.4%

COc1ccc(C(=O)c2cc(OC)c(OC)c(OC)c2)cc1/C=C/C(=O)c1ccc(F)cc1
inactive: HCT-15 colon 23.9% | HT29 colon 13.6% | SNB-75 CNS 58.7% | SNB-19 CNS 71.3% | U251 CNS 34.1% | PC-3 prostate 76.7% | SK-MEL-5 melanoma 57% | UACC-62 melanoma 45.5% | SK-MEL-28 melanoma 13.1%

COC(=O)[C@]12CC[C@@H](C)[C@H](C)[C@@H]1C1=CC[C@@H]3[C@@]4(C)C[C@@H](OC(=O)/C=C/c5ccccc5)[C@H](O)[C@@](C)(CO)[C@@H]4[C@H](O)C[C@@]3(C)[C@]1(C)CC2
active: HCT-15 colon -20.9% | HT29 colon -49.3% | U251 CNS -28.5% | SK-MEL-28 melanoma 4.73%
inactive: SNB-75 CNS 44.1% | SNB-19 CNS 14.3% | PC-3 prostate 11.3% | SK-MEL-5 melanoma 18.3% | UACC-62 melanoma 21.4%

CNC(=O)CN1CCC(Oc2cc3c(Nc4cccc(Cl)c4F)ncnc3cc2OC)CC1
inactive: HCT-15 colon 66.8% | HT29 colon 36.8% | SNB-75 CNS 20.9% | SNB-19 CNS 70.3% | U251 CNS 80.4% | PC-3 prostate 65.7% | SK-MEL-5 melanoma 77.2% | UACC-62 melanoma 86.8% | SK-MEL-28 melanoma 91.7%

COc1cc(N2CCC(N3CCN(C)CC3)CC2)ccc1Nc1ncnc(Nc2ccccc2S(=O)(=O)C(C)C)n1
inactive: HCT-15 colon 103% | HT29 colon 84.1% | SNB-75 CNS 101% | SNB-19 CNS 98.6% | U251 CNS 101% | PC-3 prostate 93.7% | SK-MEL-5 melanoma 110% | UACC-62 melanoma 102% | SK-MEL-28 melanoma 105%

COC1CCC(N2C(=O)CNc3ncc(-c4ccc(C(C)(C)O)nc4)nc32)CC1 (stereo unspecified)
active: HT29 colon 5.39% | SNB-75 CNS -22.7% | U251 CNS 2.23% | SK-MEL-5 melanoma -45.2% | UACC-62 melanoma -21% | LOX IMVI melanoma 2.43% | SK-MEL-28 melanoma -8.74%
inactive: HCT-15 colon 10.1% | SNB-19 CNS 13.5%

C=CC(=O)N1CCC(Oc2cc3c(Nc4ccc(Cl)c(Cl)c4F)ncnc3cc2OC)CC1
inactive: HCT-15 colon 21.2% | SNB-19 CNS 32.4% | U251 CNS 32.8% | SK-MEL-5 melanoma 18.7% | UACC-62 melanoma 20.7% | SK-MEL-28 melanoma 63.3%
active: HT29 colon -16.4% | SNB-75 CNS -18.4% | LOX IMVI melanoma -66.1%

CCN(CC)CCN1C(=O)c2cccc3c(-c4ccc5c(c4)ncn5C4CCCCC4)ccc(c23)C1=O
inactive: SNB-19 CNS 32.6% | U251 CNS 14.7% | UACC-62 melanoma 22%
active: HCT-15 colon 8.61% | HT29 colon 0.739% | SNB-75 CNS 4.41% | SK-MEL-5 melanoma -96.6% | LOX IMVI melanoma -81.6% | SK-MEL-28 melanoma -38.2%

Cc1cc(Nc2cc(N3CCN(C)CC3)nc(Sc3ccc(NC(=O)C4CC4)cc3)n2)n[nH]1
inactive: HCT-15 colon 40.2% | SNB-19 CNS 46.8% | U251 CNS 30% | UACC-62 melanoma 13% | SK-MEL-28 melanoma 34.4%
active: HT29 colon 0.79% | SNB-75 CNS 0.133% | SK-MEL-5 melanoma 9.58% | LOX IMVI melanoma -69.2%

CN1CCN(Cc2ccc(NC(=O)c3[nH]ncc3Nc3ncnc4sc5c(c34)CCCC5)cc2)CC1
active: HCT-15 colon -69.3% | HT29 colon -36.9% | SNB-75 CNS -94.2% | SNB-19 CNS -88.8% | U251 CNS -84.2% | SK-MEL-5 melanoma -99.9% | UACC-62 melanoma 4.67% | LOX IMVI melanoma -91.7% | SK-MEL-28 melanoma -78.9%
